Test results taken from PubChem BioAssay (Tox21).
Records with an inconclusive call do not appear. The source made the active and inactive calls. The call rests on the fitted dose curve; in most records, active means well fitted cell-killing curve with a large enough effect in the repeat runs; inconclusive means weak or mixed curves, or effect the other way; inactive means flat fitted curve, though single readings scatter.

Assay: qHTS assay to identify small molecule agonists of the TGF-beta/Smad signaling pathway - cell viability counter screen (AID 1346829); further: top concentration of the series differs between compounds; nearly all actives have a fitted effect of over 45% in size
Conditions: SBE-bla HEK293T viability, CellTiter-Glo luminescence, 5 h; series mostly up to 76.8 µM
Description: National Center for Advancing Translational Sciences [NCATS]
NIH Chemical Genomics Center [NCGC]
U.S. Environmental Protection Agency [EPA]
National Institutes of Environmental Health Sciences [NIEHS]
National Toxicology Program [NTP]
U.S. Food and Drug Administration [FDA]
Transforming growth factor beta (TGF-beta) superfamily consists of a large number of structurally related dimeric proteins that act as hormones or local mediators in regulating a wide range of biological functions. This superfamily includes TGF-betas themselves, the bone morphogenetic proteins (BMPs) and the activins. These ligands induce oligomerization of serine/threonine receptor kinases and phosphorylate the cytoplasmic signaling molecules of Smad protein family. CellSensor SBE-bla HEK 293T cell line (Life Technologies, Carlsbad, CA), responsive to TGF-beta was used to screen Tox21 10K compound library for identification of agonists/antagonists of the Smad signaling pathway. This cell line contains a beta-lactamase reporter gene under control of the Smad binding element (SBE) stably integrated into HEK 293T cells. Also cytotoxicity of the compounds was tested in parallel by measuring the cell viability using CellTiter-Glo assay system in the same wells.
Tox21 Assay Protocol Summary:
SBE-bla HEK 293T cells were dispensed at 4,000/well in 6 uL of assay medium into black wall/clear-bottom 1536-well plates using a Multidrop Combi (ThermoFisher Scientific, Waltham, MA) dispenser. After the assay plates were incubated at 37 C and 5% CO2 for an overnight, 23 nL of compounds dissolved in DMSO, positive controls or DMSO only was transferred to the assay plate by a Pintool station (Kalypsys, San Diego, CA). The assay plates were incubated at 37 C and 5% CO2 for 5 hr. One uL of LiveBLAzer B/G FRET substrate (Life Technologies) was added using a Flying Reagent Dispenser (FRD, Aurora Discovery, San Diego, CA) and the plates were incubated at room temperature for 2 hr. Fluorescence intensity (405 nm excitation, 460 nm and 530 nm emissions) was measured using an Envision plate reader (PerkinElmer, Shelton, CT). For cytotoxicity read, 4 uL of CellTiter-Glo reagent (Promega Corporation, Madison, WI) was added to each well of the assay plates using FRD. After 30min incubation at room temperature, the luminescence intensity was measured using ViewLux plate reader (PerkinElmer).

SMILES	outcome
C[C@]12CCC(=O)C=C1[C@@H]1C[C@@H]1[C@H]1[C@@H]3[C@@H]4C[C@@H]4[C@@]4(CCC(=O)O4)[C@@]3(C)CC[C@@H]12	inactive
O=C(O)CNc1ccccc1	inactive
Cc1ccccc1CCO	inactive
O=C(N[C@@H](Cc1ccccc1)[C@@H](O)C(=O)N1C[C@@H](O)[C@@H](O)C1)c1cc2cc(Cl)ccc2[nH]1	inactive
O=C1c2ccccc2C(=O)C1c1ccc2ccccc2n1	inactive
COc1ccnc2c1CCCCC2S(=O)c1nc2ccccc2[nH]1 (stereo not given)	inactive
CC(C)(C)NCC(O)COc1ccc(NC(=O)NC2CCCCC2)cc1 (stereo not given)	inactive
CC(Cc1ccccc1)(NC(=O)CN)c1ccccc1 (stereo not given)	inactive
CCCCCCCCCCCCCCCCC(=O)O	inactive
O=C(O)c1ccccc1[N+](=O)[O-]	inactive
O=C(O)COCC(=O)O	inactive
Cc1cc(C)c(C)c(O)c1	inactive
CCCC(=O)OCc1ccccc1	inactive
CC(C(=O)O)c1ccc(/C=C2\CCCCC2=O)cc1 (stereo not given)	inactive
CC(=O)S[C@H](C(=O)N[C@H]1Cc2ccccc2[C@H]2CCC[C@@H](C(=O)O)N2C1=O)C(C)C	inactive
O=C(O)c1ccccc1-n1cc(C(=O)O)c(=O)c2cc(Nc3c(F)cc(F)cc3Cl)c(Cl)cc21	inactive
Cc1cc(SC2=C(O)C[C@@](CCc3ccc(N)cc3)(C(C)C)OC2=O)c(C(C)(C)C)cc1CO	inactive
CCC(=O)O[C@]1(C(=O)COC)[C@@H](C)C[C@H]2[C@@H]3CCC4=CC(=O)C=C[C@]4(C)C3(F)[C@@H](O)C[C@@]21C (stereo not given in full)	inactive
CCOc1ccc(NC(C)=O)cc1N	inactive
COc1cc(C)c(Cc2cnc(N)nc2N)cc1OC	inactive

SMILES	outcome
CCOC(OCC)OCC	inactive
C[C@H](CN1CCCC1)C(=O)c1ccc(C(F)(F)F)cc1	inactive
Nc1ccc(-c2ccc(F)cc2)cc1	inactive
O=C1OC(=O)C2CC=CCC12 (stereo not given)	inactive
CC(C)Oc1ccccc1O	inactive
COc1ccc(C(=O)c2ccc(C)cc2)c(O)c1	inactive
OCCCO	inactive
CC(=O)Nc1cccc(N)c1	inactive
NC(=O)c1cc[n+](CC2=C(C(=O)[O-])N3C(=O)[C@@H](NC(=O)Cc4cccs4)[C@H]3SC2)cc1	inactive
Cc1nc(C)c(C)nc1C	inactive
C=Cc1ccc(C=C)cc1	inactive
CC(C)=CCC/C(C)=C/C=N/O	inactive
Cc1c(Cl)cccc1Nc1ccccc1C(=O)O	inactive
NCCOCCOCCN	inactive
CCCCCCCCCCCCN1CCOCC1	inactive
C[C@H](N)C(=O)N[C@@H](C)C(=O)NC1[C@H]2CN(c3nc4c(cc3F)c(=O)c(C(=O)O)cn4-c3ccc(F)cc3F)C[C@@H]12 (stereo not given in full)	inactive
C=C(C)C(=O)OCCCCCCCCCCOC(=O)C(=C)C	inactive
O=C(OCCOCCOCCOC(=O)c1ccccc1)c1ccccc1	inactive
CCCCCCC/C=C/C=O	inactive
CCCOC(C)=O	inactive
